Out of some 310,000 compounds screened, about 14,000 (4.5%) showed an effect of 50% or more. Effects have a minus sign here. What follows is part of a selection rich in strong results, with near analogues and random picks from the rest.
Molecular target: human ether-à-go-go-related gene (hERG) potassium channel (human, UniProt Q12809)
Assay: primary screen, population patch clamp on CHO cells stably expressing hERG; higher = less effect of the substance
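Note: peak tail current of the secondary pulse compared with the same well before compound.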

Chain of human ether-à-go-go-related gene (hERG) potassium channel (Q12809 whole entry, looked up): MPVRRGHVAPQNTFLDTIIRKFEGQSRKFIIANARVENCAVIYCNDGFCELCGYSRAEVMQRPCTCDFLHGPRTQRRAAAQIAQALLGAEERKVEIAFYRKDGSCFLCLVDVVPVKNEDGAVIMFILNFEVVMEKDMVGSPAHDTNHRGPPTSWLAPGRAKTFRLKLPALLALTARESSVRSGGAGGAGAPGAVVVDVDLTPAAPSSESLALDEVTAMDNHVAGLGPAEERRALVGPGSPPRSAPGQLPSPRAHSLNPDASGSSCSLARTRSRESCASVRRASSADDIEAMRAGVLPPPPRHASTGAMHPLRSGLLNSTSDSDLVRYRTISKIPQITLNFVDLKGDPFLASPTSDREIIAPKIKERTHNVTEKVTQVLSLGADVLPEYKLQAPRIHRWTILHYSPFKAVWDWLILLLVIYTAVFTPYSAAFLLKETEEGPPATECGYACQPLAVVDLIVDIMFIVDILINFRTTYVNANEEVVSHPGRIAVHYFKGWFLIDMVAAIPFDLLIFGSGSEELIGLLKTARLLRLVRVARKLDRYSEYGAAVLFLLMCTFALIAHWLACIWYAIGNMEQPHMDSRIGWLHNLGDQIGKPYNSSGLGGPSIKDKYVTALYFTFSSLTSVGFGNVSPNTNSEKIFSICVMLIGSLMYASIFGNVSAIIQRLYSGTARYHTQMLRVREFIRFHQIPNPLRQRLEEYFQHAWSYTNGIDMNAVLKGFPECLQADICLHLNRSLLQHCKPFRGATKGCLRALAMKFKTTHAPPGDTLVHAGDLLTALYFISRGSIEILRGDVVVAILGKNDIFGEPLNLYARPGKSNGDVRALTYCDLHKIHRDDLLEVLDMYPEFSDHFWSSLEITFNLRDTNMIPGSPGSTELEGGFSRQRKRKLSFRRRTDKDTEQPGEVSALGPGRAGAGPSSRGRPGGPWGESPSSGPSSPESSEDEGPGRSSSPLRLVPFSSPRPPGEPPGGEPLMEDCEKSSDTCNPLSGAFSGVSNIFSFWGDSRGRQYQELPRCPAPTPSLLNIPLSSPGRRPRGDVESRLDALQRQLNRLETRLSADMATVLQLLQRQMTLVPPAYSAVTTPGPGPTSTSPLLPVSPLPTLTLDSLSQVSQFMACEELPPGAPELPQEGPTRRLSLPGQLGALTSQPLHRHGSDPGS

Compared with `Clc1cccc(Cl)c1C1N2CCCN12` (stereo not shown), `CC(=O)Nc1ccc2c(c1)nc(CN1CCCC1)n2C` is lower in “hERG current change (%, negative = inhibition) at 10uM” value: 11.4% for the first, -7.28% for the second.

First: CC(C)c1ccc(CNc2c([N+](=O)[O-])c(=O)oc3ccccc23)cc1
Second: CCC(=O)c1ccc(OCC(=O)NCC2COc3ccccc3O2)cc1 (stereo not shown)
The “hERG current change (%, negative = inhibition) at 10uM” value of the first is higher: 14.2% for the first, -25.5% for the second.

Compared with `O=C(/C=C/c1ccc(NC(=O)c2ccccc2-c2ccccc2C(=O)O)cc1)c1ccccc1`, `CC(=O)N1CCN(Cc2nc3cc(NC(=O)c4ccccc4)ccc3n2C)CC1` is lower in “hERG current change (%, negative = inhibition) at 10uM” value: 25.7% for the first, 15.8% for the second.

Going from `Cc1ccc(C)n1-c1ccc(N2CCOCC2)nc1` to `Cc1ccc(S(=O)(=O)N2CCCc3ccccc32)cc1C`, the “hERG current change (%, negative = inhibition) at 10uM” value rises from -1.52% to 0.165%.

First: CNC(=O)c1nnc(Cc2ccc(F)cc2)o1
Second: COC(=O)c1ccc(-n2cncn2)c([N+](=O)[O-])c1
The “hERG current change (%, negative = inhibition) at 10uM” value of the first is lower: 9.51% for the first, 12% for the second.

First: C/C(CC(=O)Nc1ccc(N(C)C)cc1)=N\NC(=O)c1ccccn1
Second: CC(=O)N1CCN(Cc2nc3cc(NC(=O)c4cccc(Br)c4)ccc3n2C)CC1
The “hERG current change (%, negative = inhibition) at 10uM” value of the first is higher: 7.77% for the first, -70% for the second.

Compared with `O=C(OCc1cc(=O)oc2cc(O)ccc12)c1cc(S(=O)(=O)N2CCOCC2)ccc1F`, `Cc1ccc(S(=O)(=O)N2CCN(C(=O)c3ccc(-n4cncn4)c([N+](=O)[O-])c3)CC2)cc1C` is lower in “hERG current change (%, negative = inhibition) at 10uM” value: 5.32% for the first, -72.7% for the second.

Going from `Cc1ccc(S(=O)(=O)N(C)C)cc1NC(=O)c1ccc(-n2cncn2)c([N+](=O)[O-])c1` to `Cc1cc(C)c(NC(=O)CNC(=O)c2ccc(-n3cncn3)c([N+](=O)[O-])c2)c(C)c1`, the “hERG current change (%, negative = inhibition) at 10uM” value rises from -38.8% to -12.8%.

Going from `Cc1cc(C)c(S(=O)(=O)N2CCN(C(=O)c3ccc(-n4cncn4)c([N+](=O)[O-])c3)CC2)c(C)c1` to `COC(=O)c1ccc(N2CCN(S(=O)(=O)c3c(C)cc(C)cc3C)CC2)c([N+](=O)[O-])c1`, the “hERG current change (%, negative = inhibition) at 10uM” value rises from -62.5% to 21.4%.

Compared with `C[C@H](NC(=O)c1nc[nH]c1C(=O)N1CCN(C(=O)OC(C)(C)C)CC1)c1ccccc1`, `CCC(=O)Nc1ccc2c(c1)nc(CN1CCN(C(C)=O)CC1)n2C` is lower in “hERG current change (%, negative = inhibition) at 10uM” value: 12.4% for the first, -0.94% for the second.

First: CCCCN(C1CCS(=O)(=O)C1)S(=O)(=O)c1cccs1 (stereo not shown)
Second: CCN(C1CCS(=O)(=O)C1)S(=O)(=O)c1cccs1 (stereo not shown)
The “hERG current change (%, negative = inhibition) at 10uM” value of the first is lower: -7.11% for the first, 14.8% for the second.

First: CN(C1CCS(=O)(=O)C1)S(=O)(=O)c1cccs1 (stereo not shown)
Second: CC(C)(C)c1cc[n+](C2=C([O-])c3ccccc3C(=O)/C2=N\S(=O)(=O)c2cccs2)cc1
The “hERG current change (%, negative = inhibition) at 10uM” value of the first is lower: -51.6% for the first, -44% for the second.

Compared with `Cc1cc(CCCCCCCCc2cc(C)cc(=O)o2)oc(=O)c1`, `CCN(CC)CCCNC(=S)N(Cc1cccnc1)Cc1cc2cc(C)cc(C)c2[nH]c1=O` is higher in “hERG current change (%, negative = inhibition) at 10uM” value: -2.63% for the first, 22.9% for the second.

First: O=C(Nc1nc(-c2ccccn2)cs1)c1cccc(-n2cnnn2)c1
Second: Cn1c(CN2CCCCC2)nc2cc(NC(=O)c3cccc(Br)c3)ccc21
The “hERG current change (%, negative = inhibition) at 10uM” value of the first is higher: -5.61% for the first, -63.3% for the second.

Going from `CC(C)(C)NS(=O)(=O)c1ccc(OCC(=O)NCCC2=CCCCC2)cc1` to `COc1cccc(N(CC(=O)NC2CCCC2)C(=O)CCC(=O)Nc2cc(C)on2)c1`, the “hERG current change (%, negative = inhibition) at 10uM” value falls from -14.1% to -16.4%.

Going from `COc1ccc(N2CCN(C(=O)C3CCCN(c4ncnc5c4nc4n5CCCCC4)C3)CC2)cc1` (stereo not shown) to `COc1cccc(N2CCN(C(=O)C3CCCN(c4ncnc5c4nc4n5CCCCC4)C3)CC2)c1` (stereo not shown), the “hERG current change (%, negative = inhibition) at 10uM” value falls from -68.7% to -81.7%.

Compared with `CC(=O)c1ccc(N2CCN(C(=O)C3CCCN(c4ncnc5c4nc4n5CCCCC4)C3)CC2)cc1` (stereo not shown), `COc1ccccc1N1CCN(C(=O)C2CCCN(c3ncnc4c3nc3n4CCCCC3)C2)CC1` (stereo not shown) is higher in “hERG current change (%, negative = inhibition) at 10uM” value: -75.4% for the first, -12.5% for the second.

Going from `CN1CCN(C(=O)C2CCCN(c3ncnc4c3nc3n4CCCCC3)C2)CC1` (stereo not shown) to `CCOC(=O)N1CCN(C(=O)C2CCCN(c3ncnc4c3nc3n4CCCCC3)C2)CC1` (stereo not shown), the “hERG current change (%, negative = inhibition) at 10uM” value falls from 1.36% to -22.9%.

Compared with `CC1CCN(C(=O)C2CCCN(c3ncnc4c3nc3n4CCCCC3)C2)CC1` (stereo not shown), `CCC(=O)Nc1ccc2c(c1)nc(CN1CCCCC1)n2C` is higher in “hERG current change (%, negative = inhibition) at 10uM” value: -41.5% for the first, 15% for the second.

Compared with `Cc1ccc(Nc2nnc(-c3ccc4c(c3)OCO4)o2)c(C)c1`, `Cc1ccc(CN(Cc2cc3cccc(C)c3[nH]c2=O)C(=S)NCCCN(C)C)cc1` is lower in “hERG current change (%, negative = inhibition) at 10uM” value: 19.8% for the first, -65% for the second.

First: COc1ccc(C(C)N2CC34C=CC(O3)C(C(=O)O)C4C2=O)cc1 (stereo not shown)
Second: COc1cc2cc(CN(CCc3cccc(C)c3)C(=S)NCCCN3CCOCC3)c(=O)[nH]c2cc1OC
The “hERG current change (%, negative = inhibition) at 10uM” value of the first is higher: 8.42% for the first, -66.9% for the second.

Compared with `Cc1cc(C)c2[nH]c(=O)c(CN(Cc3cccnc3)C(=S)NCCCN(C)C)cc2c1`, `Cc1cc(C)c2[nH]c(=O)c(CN(Cc3ccccc3)C(=S)NCCCN(C)C)cc2c1` is lower in “hERG current change (%, negative = inhibition) at 10uM” value: -35.6% for the first, -52.8% for the second.

Compared with `Cc1ccc2cc(CN(CCc3ccccc3)C(=S)NCCCN(C)C)c(=O)[nH]c2c1`, `Cc1ccc2[nH]c(=O)c(CN(CCCN(C)C)C(=S)NCCc3ccccc3)cc2c1` is higher in “hERG current change (%, negative = inhibition) at 10uM” value: -72% for the first, -42% for the second.

Compared with `Cc1ccc2[nH]c(=O)c(CN(Cc3ccccc3)C(=S)NCCCN(C)C)cc2c1`, `Cc1cccc2cc(CN(Cc3ccccc3)C(=S)NCCCN(C)C)c(=O)[nH]c12` is lower in “hERG current change (%, negative = inhibition) at 10uM” value: -24.9% for the first, -38% for the second.

First: COc1cc2cc(CN(CCc3ccccc3C)C(=S)NCCCN3CCOCC3)c(=O)[nH]c2cc1OC
Second: COc1cc2cc(CN(CCc3cccc(C)c3)C(=S)NCCCN(C)C)c(=O)[nH]c2cc1OC
The “hERG current change (%, negative = inhibition) at 10uM” value of the first is lower: -38.4% for the first, -1.74% for the second.

Going from `Cc1cccc2cc(CN(Cc3cccnc3)C(=S)NCCCN(C)C)c(=O)[nH]c12` to `CCc1c(C)n([O-])c2c([n+]1=O)CCC2`, the “hERG current change (%, negative = inhibition) at 10uM” value rises from 3.93% to 13.1%.

Source: publication PMC4336329 (PLoS ONE, 2015)
